PubChem BioAssay AID743148 (Broad Institute, 2013)
Active and inactive are the calls of the source.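 How the source made its calls: active means fitted half-maximal signal loss reached at or below twice the highest valid dose tested; inconclusive means flat curve with 30 to 70% loss, or a poor fit; inactive means the rest, including signal gain.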

test: viability loss in HepG2 liver cells – cell-based, CellTiter-Glo luminescence, dry powder, set 4, cytotoxicity control, dose response (AID 743148); settings: CellTiter-Glo ATP luminescence, 72 h; series mostly up to 26 µM

SMILES	outcome
C[C@@H]1CC(=O)NN=C1c1ccc(F)c(F)c1	inactive
CCN1N=C(c2ccc(N(CC)CC)cc2)[C@H](C)CC1=O	inactive
CC(=O)Nc1ccc(C2=NNC(=O)C[C@H]2C)cc1[N+](=O)[O-]	inactive
C[C@@H]1CC(=O)NN=C1c1ccc(Cl)cc1	inactive
Cn1c(NC(=O)c2ccccc2)nc2ccccc21	inactive
C[C@@H]1CC(=O)NN=C1c1ccc(C2CCCCC2)cc1	inactive
C[C@@H]1CC(=O)NN=C1c1ccc(N2CCOCC2)c(F)c1	inactive
O=C1CN2Cc3c(ccc(Cl)c3Cl)N=C2N1	inactive
C[C@H]1CC(=O)NN=C1c1ccc(N2CCOCC2)c(F)c1	inactive
C[C@@H]1CC(=O)NN=C1c1ccc(-c2cncnc2)cc1	inactive
COc1cc2c(cc1OC)-c1cc(=Nc3c(C)cc(C)cc3C)n(C)c(=O)n1CC2	inactive
CCN(CC)c1ccc(C2=NNC(=O)CC2C)cc1[N+](=O)[O-] (stereo not drawn)	inactive
C[C@@H]1CC(=O)NN=C1c1ccc(N2CCOCC2)cc1	inactive
